# The source made the active and inactive calls.
# Tests used:
# [1] = tested on: PRMT1 (protein arginine N-methyltransferase 1); test: small molecules binding arginine methyltransferase PRMT1 – biochemical, small-molecule microarray, 635 nm fluorescence, primary screen (AID 1088); settings: higher = more signal;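 note: binding of Prmt1 protein to compounds spotted on small-molecule microarray slides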
# [2] = growth effects on S. cerevisiae YJM789 – YJM789 clinical isolate, OD600, 24 h, basal, primary screen (AID 1089); settings: higher = more signal, called active from +8 up or from −8 down;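 note: growth of clinical yeast isolate S. cerevisiae YJM 789 seeded 1000 cells per well; test concentration not given here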
# [3] = S. pombe growth modifiers, basal conditions – strain 972, OD600, 24 h, no modulator, primary screen (AID 1090);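 note: basal condition with compound alone and no growth modifier present; test concentration not given here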; settings: S. pombe 972 growth, higher = more signal, called active from +8 up or from −8 down
# [4] = budding yeast growth modifiers under rapamycin – strain BY4716, OD600, 96 h, primary screen (AID 1091); note: test concentration not given here; settings: S. cerevisiae BY4716 + rapamycin, higher = more signal, called active from +8 up or from −8 down
# [5] = target: Torsin-1A-interacting protein 2 (Homo sapiens) (UniProt Q8NFQ8); test: small molecules binding lysate-expressed LULL1 – cell lysate, human LULL1 lysate, 635/667 nm fluorescence, primary screen (AID 1092); settings: small-molecule microarray, hLULL1 lysate binding, 635 nm fluorescence; higher = more signal;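 note: probe is lysate of COS7 cells overexpressing human LULL1; score merges per-feature 667 nm fluorescence with signal-to-noise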
# Sequence of Torsin-1A-interacting protein 2 (Homo sapiens) (Q8NFQ8 whole entry, looked up): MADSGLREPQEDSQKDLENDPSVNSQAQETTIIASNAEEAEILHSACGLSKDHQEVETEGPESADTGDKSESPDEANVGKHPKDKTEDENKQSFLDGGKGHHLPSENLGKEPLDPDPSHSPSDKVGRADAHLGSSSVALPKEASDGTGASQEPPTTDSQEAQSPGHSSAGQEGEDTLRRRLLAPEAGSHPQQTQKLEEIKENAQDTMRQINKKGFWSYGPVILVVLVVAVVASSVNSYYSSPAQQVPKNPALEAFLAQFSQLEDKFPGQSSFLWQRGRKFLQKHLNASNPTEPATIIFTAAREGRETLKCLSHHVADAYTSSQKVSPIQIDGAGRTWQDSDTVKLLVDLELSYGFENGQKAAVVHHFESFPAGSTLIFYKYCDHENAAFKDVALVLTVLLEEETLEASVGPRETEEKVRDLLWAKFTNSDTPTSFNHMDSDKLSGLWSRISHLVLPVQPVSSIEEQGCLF
# [6] = optical density change of DRC41 E. coli – strain DRC41, OD650, 24 h, E. coli filamentation project, primary screen (AID 1093);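 note: MC1000 strain lacking acrAB efflux and sulA so SOS filamentation is blocked; test concentration not given here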; settings: E. coli DRC41 growth, higher = more signal, called active from +8 up or from −8 down
# [7] = probe aLefty2 binding to arrayed compounds – biochemical, biotinylated probe, 635/667 nm fluorescence, primary screen (AID 1094); settings: small-molecule microarray, higher = more signal;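 note: score merges spot fluorescence near 667 nm with spot signal-to-noise ratio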
# [8] = tested on: Noggin (protein binding on small-molecule microarray); test: small molecules binding Noggin protein – biochemical, 635/667 nm fluorescence, primary screen (AID 1095); settings: 635 nm fluorescence, higher = more signal;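 note: score merges 667 nm feature fluorescence with signal to noise over triplicate slides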
# [9] = target: Neurogenic locus notch homolog protein 3 (Homo sapiens) (UniProt Q9UM47); test: small molecules binding NOTCH3 protein – biochemical, 635/667 nm fluorescence, primary screen (AID 1096); settings: small-molecule microarray, 635 nm fluorescence, higher = more signal
# Sequence of Neurogenic locus notch homolog protein 3 (Homo sapiens) (Q9UM47 whole entry, looked up): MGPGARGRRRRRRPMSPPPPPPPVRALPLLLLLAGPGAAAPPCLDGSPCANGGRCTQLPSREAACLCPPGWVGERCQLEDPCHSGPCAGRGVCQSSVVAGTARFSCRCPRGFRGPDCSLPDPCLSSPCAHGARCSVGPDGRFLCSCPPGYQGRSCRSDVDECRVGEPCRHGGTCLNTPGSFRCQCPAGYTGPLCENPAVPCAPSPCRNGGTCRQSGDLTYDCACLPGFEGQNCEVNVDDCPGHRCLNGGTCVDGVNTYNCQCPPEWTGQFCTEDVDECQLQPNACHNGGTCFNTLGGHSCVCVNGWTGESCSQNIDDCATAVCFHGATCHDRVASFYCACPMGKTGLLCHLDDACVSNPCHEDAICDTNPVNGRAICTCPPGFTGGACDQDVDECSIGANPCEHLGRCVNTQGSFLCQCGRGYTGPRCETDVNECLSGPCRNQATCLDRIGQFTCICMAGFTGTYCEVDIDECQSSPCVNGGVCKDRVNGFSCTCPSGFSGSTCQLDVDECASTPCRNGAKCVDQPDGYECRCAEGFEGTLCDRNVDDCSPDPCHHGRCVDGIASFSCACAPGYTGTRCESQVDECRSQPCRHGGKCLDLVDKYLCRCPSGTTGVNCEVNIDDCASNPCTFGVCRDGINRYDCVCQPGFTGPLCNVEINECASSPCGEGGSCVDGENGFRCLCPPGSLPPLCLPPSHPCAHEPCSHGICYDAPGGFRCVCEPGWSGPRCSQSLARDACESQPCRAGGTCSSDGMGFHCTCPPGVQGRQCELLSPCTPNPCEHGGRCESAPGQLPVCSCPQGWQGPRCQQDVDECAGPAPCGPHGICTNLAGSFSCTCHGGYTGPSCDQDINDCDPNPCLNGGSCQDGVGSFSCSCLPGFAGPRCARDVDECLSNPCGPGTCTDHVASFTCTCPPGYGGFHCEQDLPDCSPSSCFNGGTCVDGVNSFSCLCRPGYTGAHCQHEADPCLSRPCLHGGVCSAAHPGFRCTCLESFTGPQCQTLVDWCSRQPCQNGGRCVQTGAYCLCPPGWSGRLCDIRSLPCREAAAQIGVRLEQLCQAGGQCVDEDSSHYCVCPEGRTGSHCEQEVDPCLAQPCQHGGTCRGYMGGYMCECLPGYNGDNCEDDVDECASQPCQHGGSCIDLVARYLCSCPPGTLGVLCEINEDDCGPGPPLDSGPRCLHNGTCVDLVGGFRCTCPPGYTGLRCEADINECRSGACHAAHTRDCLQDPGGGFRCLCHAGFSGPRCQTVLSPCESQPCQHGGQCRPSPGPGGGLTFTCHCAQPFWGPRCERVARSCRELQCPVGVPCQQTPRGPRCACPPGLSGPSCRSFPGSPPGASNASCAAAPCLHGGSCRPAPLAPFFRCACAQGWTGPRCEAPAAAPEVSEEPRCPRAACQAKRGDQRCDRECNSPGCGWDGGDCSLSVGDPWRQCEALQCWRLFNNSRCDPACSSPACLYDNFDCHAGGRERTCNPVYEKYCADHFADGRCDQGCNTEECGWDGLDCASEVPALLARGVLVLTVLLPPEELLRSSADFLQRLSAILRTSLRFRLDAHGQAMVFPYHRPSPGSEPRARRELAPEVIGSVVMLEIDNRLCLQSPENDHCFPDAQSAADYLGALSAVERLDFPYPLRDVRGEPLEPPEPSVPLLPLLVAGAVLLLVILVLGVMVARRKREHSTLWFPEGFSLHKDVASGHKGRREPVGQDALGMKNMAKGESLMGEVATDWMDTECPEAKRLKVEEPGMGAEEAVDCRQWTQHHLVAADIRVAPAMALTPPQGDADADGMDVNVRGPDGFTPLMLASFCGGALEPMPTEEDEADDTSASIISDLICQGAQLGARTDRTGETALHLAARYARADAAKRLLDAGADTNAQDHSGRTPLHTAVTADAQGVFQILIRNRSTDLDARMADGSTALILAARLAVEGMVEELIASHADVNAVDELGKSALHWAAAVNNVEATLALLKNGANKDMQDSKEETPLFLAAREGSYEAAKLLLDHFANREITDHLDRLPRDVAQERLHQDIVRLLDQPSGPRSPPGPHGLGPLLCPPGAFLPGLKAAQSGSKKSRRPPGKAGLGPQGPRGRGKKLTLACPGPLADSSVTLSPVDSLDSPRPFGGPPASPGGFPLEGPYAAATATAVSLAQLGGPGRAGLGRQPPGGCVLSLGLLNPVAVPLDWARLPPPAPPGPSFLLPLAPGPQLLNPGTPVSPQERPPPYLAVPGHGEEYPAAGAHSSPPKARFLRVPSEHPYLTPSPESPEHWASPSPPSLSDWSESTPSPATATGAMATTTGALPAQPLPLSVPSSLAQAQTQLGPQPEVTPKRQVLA
# [10] = probe aEGFR binding to arrayed compounds – biochemical, biotinylated probe, 635/667 nm fluorescence, primary screen (AID 1097); settings: small-molecule microarray, higher = more signal;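 note: probe is a biotinylated anti-EGFR antibody binding compounds printed on slides; score combines fluorescence near 667 nm and signal to noise of each spot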
SMILES,composite z-score [1],z-score [2],z-score [3],z-score [4],composite z-score [5],z-score [6],composite z-score [7],composite z-score [8],composite z-score [9],composite z-score [10]
C=CCNC(=O)[C@H]1[C@@H]2C(=O)O[C@@H](c3ccccc3)[C@@H](c3ccccc3)N2[C@@H](c2ccc(O)cc2)[C@]12C(=O)N(C(=O)OCCOC)c1ccc(C#CCC(C(=O)OC)C(=O)OC)cc12,1.56,0.106 (inactive),1.57 (inactive),5.5 (inactive),2.11,0.301 (inactive),-0.0229,1.2,1.11,0.0551
[N-]=[N+]=Nc1ccccc1C[C@@]1(C(=O)O)N=C(c2ccc(OCCCO)cc2)O[C@@H]1c1ccccc1N=[N+]=[N-],1.39,-1.05 (inactive),-0.613 (inactive),-1.67 (inactive),3.04,-0.679 (inactive),0.255,-0.414,1.09,0.0998
CCOC(=O)C1=CCN(S(=O)(=O)c2ccc(C)cc2)C1c1ccccc1 (stereo not given),1.03,-1.76 (inactive),-0.849 (inactive),0.318 (inactive),2.93,-0.4 (inactive),0.38,0.216,0.821,0.227
COC(=O)[C@@]1(Cc2ccccc2)[C@H]2c3cc(C(=O)N(C)C)n(CCn4cc([N+](=O)[O-])nc4C)c3C[C@H]2CN1C(=O)c1ccccc1,1.13,-1.54 (inactive),0.69 (inactive),0.253 (inactive),3.63,-0.592 (inactive),0.16,0.0356,1.03,-0.0088
Cc1ccccc1C(O)C1C=CC2C(=O)N(c3ccccc3)C(=O)C2N1Nc1ccc([N+](=O)[O-])cc1 (stereo not given),1.45,-0.715 (inactive),0.796 (inactive),2.67 (inactive),3.39,0.13 (inactive),0.0839,0.327,1.05,0.156
Cc1ccc(S[C@]2(C(=O)NC(C)C)CC(=O)N(Cc3ccccc3Cl)[C@@H]2c2ccc(CO)cc2)cc1,-0.577,-0.651 (inactive),-1.13 (inactive),-0.072 (inactive),2.06,-1.29 (inactive),0.0425,-0.82,-0.452,-0.227
O=C1N[C@@H](Cc2ccccc2)C(=O)N2[C@@H]1C[C@@H](C(=O)O)[C@H]2c1ccc(O)cc1,1.19,-0.0447 (inactive),-0.701 (inactive),-0.54 (inactive),2.41,1.54 (inactive),0.391,1.5,1.11,0.335
CC1CC/C=C\[C@H]2OC34C=CCN(CCN5CCOCC5)C(=O)[C@H]3N(C(C)CO)C(=O)[C@@H]4C2C(=O)O1 (stereo not given in full),0.564,0.194 (inactive),-0.365 (inactive),0.0614 (inactive),3.36,-0.476 (inactive),-0.161,0.223,0.21,-0.156
C=CCOC(=O)[C@H]1[C@@H]2C(=O)O[C@@H](c3ccccc3)[C@@H](c3ccccc3)N2[C@@H](c2ccc(OCCOC(=O)[C@H]3C[C@H]4C(=O)N[C@@H](CCCCNC(C)=O)C(=O)N4[C@H]3c3cccc(OCCO)c3)cc2)[C@]12C(=O)Nc1ccc(I)cc12,1.55,1.15 (inactive),1.14 (inactive),4.54 (inactive),2.18,1.44 (inactive),-0.431,1.87,1.1,-0.336
COc1cc2c(cc1OC)CN(C(=O)[C@@H]1[C@H]3C(=O)O[C@H](c4ccccc4)[C@H](c4ccccc4)N3[C@H](c3ccc(O)cc3)[C@@]13C(=O)Nc1ccc(C#CCCO)cc13)CC2,1.34,1.09 (inactive),0.673 (inactive),1.81 (inactive),2.5,-0.385 (inactive),-0.0809,0.32,0.667,-0.0424
CC(C)C[C@@H]1NC(=O)[C@H]2C[C@@H](C(=O)NCCCCCN)[C@@H](c3cccc(OCCO)c3)N2C1=O,0.808,-3.54 (inactive),-0.726 (inactive),-1.04 (inactive),0.872,0.545 (inactive),0.13,-0.993,0.135,-0.14
CS(=O)(=O)CCOC(=O)C1=CC(CCCO)=CC(C2CC2)N(Cc2cccc(OC(F)(F)F)c2)C=C1C(=O)OCCS(C)(=O)=O (stereo not given),0.757,-0.725 (inactive),-2.34 (inactive),-1.75 (inactive),2.29,-0.917 (inactive),0.203,-0.0678,0.0213,-0.106
CCOC(=O)C1=CC[C@@H](c2ccccc2)N(S(=O)(=O)c2ccc(C)cc2)[C@H]1c1cccc(OC)c1,1.06,0.498 (inactive),1.52 (inactive),2.05 (inactive),2.19,-0.439 (inactive),0.116,-0.266,0.618,-0.0407
C[C@]1(C(=O)NCCN2CCOCC2)c2ccccc2C(=O)N(Cc2cc(F)cc(C(F)(F)F)c2)[C@H]1c1ccc(CO)cc1,1.49,0.006 (inactive),0.487 (inactive),-0.837 (inactive),3.36,1.47 (inactive),-0.0511,0.463,0.572,-0.142
O=C(NCC(O)CO)[C@@]1(CCS(=O)(=O)c2ccccc2)COC(c2ccc(OCCCO)cc2)=N1 (stereo not given in full),0.797,0.257 (inactive),-0.197 (inactive),0.648 (inactive),3.86,0.671 (inactive),0.362,0.481,0.79,0.473
CC(C)C(=C=CC[C@H](O)c1cccc(OCCO)c1)CCO,0.801,-1.16 (inactive),-0.538 (inactive),-1.42 (inactive),0.228,0.537 (inactive),-0.285,0.683,0.234,-0.165
NC(=O)NCC#Cc1ccc2c(c1)[C@]1(C(=O)N2)[C@H](C(=O)N2CCN(c3ncccn3)CC2)[C@H]2C(=O)O[C@H](c3ccccc3)[C@H](c3ccccc3)N2[C@@H]1c1ccc(OCCO)cc1,1.18,2.47 (inactive),2.31 (inactive),5.27 (inactive),1.89,1.37 (inactive),-0.0321,0.513,1.13,-0.0271
COCCOC(=O)N1C(=O)[C@@]2(c3ccccc31)[C@H](c1ccc(OCCO)cc1)N1[C@H](c3ccccc3)[C@H](c3ccccc3)OC(=O)[C@H]1[C@@H]2C(=O)N1CCCCCCC1,1.54,0.178 (inactive),0.182 (inactive),2.92 (inactive),5.18,-0.504 (inactive),1.83,2.45,1,1.43
CO[C@H]1O[C@H](CO)[C@@H](OC(=O)Nc2ccc(C#N)cc2)[C@@H]2OC(=O)[C@H](Cc3cccc(Br)c3)C/C=C/C[C@@H](Cc3cccc(Br)c3)C(=O)O[C@@H]12,1.24,0.471 (inactive),0.0261 (inactive),27.2 (active),1.26,0.27 (inactive),0.212,0.432,0.733,0.11
CC(C)C(=C=CC[C@@H](O)c1cccc(OCCO)c1)C[C@@H](O)c1ccccn1,0.504,-0.282 (inactive),-0.361 (inactive),-0.419 (inactive),1.26,0.379 (inactive),-0.283,0.38,0.603,-0.161
COc1cc(CO)cc(I)c1O[C@H]1C=C(C(=O)NCCO)C[C@@H](NCC2CCCCC2)[C@@H]1O,0.332,-1.94 (inactive),-0.883 (inactive),-0.999 (inactive),2.65,1.69 (inactive),-0.0719,0.323,0.793,-0.067
C=CCN1C(=O)[C@@]2(O[C@@H](CCO)[C@H]([Si](C)(C)c3ccc(OC)cc3)[C@H]2C)c2cc(N3CCOC3=O)ccc21,0.989,1.53 (inactive),0.885 (inactive),9.68 (active),1.86,0.976 (inactive),-0.0755,-0.355,0.347,-0.134
